MITF primary: blocks human microphthalmia-associated transcription factor; AlphaScreen MITF homodimerization, bead proximity signal; inhibition, % at 2.6 µM; O75030; hit rate 0.91% among 650,000; in the data active = inhibition above about 50%
Target sequence (O75030 whole entry, looked up): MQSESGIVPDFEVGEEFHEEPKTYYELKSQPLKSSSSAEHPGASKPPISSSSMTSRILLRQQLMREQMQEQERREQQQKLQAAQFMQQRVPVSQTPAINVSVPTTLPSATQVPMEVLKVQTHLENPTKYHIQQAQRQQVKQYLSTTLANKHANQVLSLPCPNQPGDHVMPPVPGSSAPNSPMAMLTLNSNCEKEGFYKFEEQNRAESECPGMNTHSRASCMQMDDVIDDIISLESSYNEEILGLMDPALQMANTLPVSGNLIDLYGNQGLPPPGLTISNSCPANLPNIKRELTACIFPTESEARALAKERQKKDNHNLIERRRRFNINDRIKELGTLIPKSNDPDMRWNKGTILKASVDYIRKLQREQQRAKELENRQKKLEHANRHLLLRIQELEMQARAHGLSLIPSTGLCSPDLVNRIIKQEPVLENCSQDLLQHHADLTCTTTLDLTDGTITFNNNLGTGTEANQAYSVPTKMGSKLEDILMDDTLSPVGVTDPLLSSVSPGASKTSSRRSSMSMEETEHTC
GPR151 ag: activators of human GPR151; Q8TDV0; PathHunter beta-arrestin GPR151 cells, luminescence; activation, % at 11.2 µM; hit rate 1% among 650,000; AID 1508602; in the data active = activation above about 4.9%
FBW7 activator: human FBW7 E3 ligase activation, primary screen | hit rate 0.13% among 650,000 | AlphaScreen FBW7–phospho-cyclin E peptide binding, activator screen | normalized activity (activation), % at 26.1 µM | Q969H0; in the data active = normalized activity above about 1.9%;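 note: purified mutant Fbw7 with reduced substrate affinity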
TEAD-YAP inh: TEAD-YAP interaction inhibition | HEK-TIYL cells, TEAD-Gal4/YAP UAS-luciferase luminescence | inhibition, % at 9.12 µM | hit rate 1.4% among 640,000; in the data active = inhibition above about 32%
Hits are given with their value; . = inactive; / = no result shown. Only some compounds are listed: those with a hit (about 3.5% of all), similar ones and a draw of the others.

SMILES | MITF primary | GPR151 ag | FBW7 activator | TEAD-YAP inh
COc1cc2nc(Nc3nc4ccccc4n3C)nc(NCc3cccc(C(F)(F)F)c3)c2cc1OC | . | . | . | 39
c1ccc(OCCSc2nnc3sc4ccccc4n23)cc1 | . | . | . | 71
Fc1cc(-c2ccnc(Nc3ccc(-c4ncn[nH]4)cc3)n2)cc(N2CCOCC2)c1 | . | . | . | 74
Cc1cc2nc(-c3cccc(N)c3C)oc2cc1C | . | . | . | 89
O=C(N/N=C/c1c(O)ccc2ccccc12)c1cccnc1 | 70 | . | . | 81
Cc1cccc(C(=O)N/C(=N/c2nc(C)cc(C)n2)Nc2ccccc2)c1 | . | . | . | .
O=C(CCc1nnc(C2CCCCC2)o1)NC(c1ccccc1)c1ccco1 (stereo not drawn) | . | . | . | .
COC(=O)c1c(S(=O)(=O)N2CCCC2)sc2c1CCN(C(=O)c1ccccc1)C2 | . | . | . | .
O=[N+]([O-])c1ccc(-c2nc(-c3ccccc3Cl)no2)cc1 | . | . | . | .
O=C1NC(=Nc2ccc(O)cc2)S/C1=C/C=C/c1ccco1 | . | . | . | 38
COc1ccc(C2C(C(=O)N3CCN(c4ccccc4OC)CC3)c3ccccc3C(=O)N2c2ccc(OC)cc2)cc1 (stereo not drawn) | . | . | . | 34
Cc1ccc(/C=c2\sc3nc4ccccc4n3c2=O)s1 | . | . | . | 54
O=c1c(-c2ccc3c(c2)OCCO3)coc2cc(O)ccc12 | . | . | . | 55
C=CCN(c1ccccc1)S(=O)(=O)c1ccc(F)c(C(=O)Nc2ccc(OCC)cc2)c1 | . | . | . | 39
c1ccc(CNc2cc(-c3ccncc3)nc(-c3ccccn3)n2)cc1 | . | . | . | .
O=C(Nc1ccccc1)N(c1ccc(Cl)cc1)C1CCS(=O)(=O)C1 (stereo not drawn) | . | . | . | .
COc1ccc(N2C(=O)NC(=O)C(Cc3ccc(OC)c(OC)c3)C2=O)cc1 (stereo not drawn) | . | . | . | .
CC(C)(C)NS(=O)(=O)c1ccc2c(c1)C(=O)c1ccccc1C2=O | . | . | . | .
Cc1cc(OCCNCCO)ccc1C(C)C | . | . | . | .
O=c1oc(-c2cccc(F)c2)nc2ccccc12 | . | . | . | .
CC1CCCC(NC(=O)c2ccc3c(=O)n(CCCN4CCCC4=O)c(=S)[nH]c3c2)C1C (stereo not drawn) | . | . | . | .
CC(C)N(CCNc1ncnc2c1nc(-c1ccc(N3CCOCC3)nc1)n2C(C)C)C(C)C | . | . | . | .
Cc1cccc(-n2ccnc2SCC(=O)NCc2ccc3c(c2)OCO3)c1 | . | . | . | .
COc1cc(OC)cc(C(=O)N2CCN(Cc3ccc4ccccc4c3)CC2)c1 | . | . | . | .
CC(C(=O)Nc1ccc(Cl)cn1)N1Cc2ccccc2C1=O (stereo not drawn) | . | . | . | 85
SMILES | MITF primary | GPR151 ag | FBW7 activator | TEAD-YAP inh
COc1ccc2nc3c(cc2c1)c(N)nn3C(=O)c1ccc([N+](=O)[O-])cc1Cl | . | . | . | .
Cc1cc(C)c2c(N)c(C(=O)Nc3nccs3)sc2n1 | . | . | . | 70
Cc1cnc(Nc2ccncc2)nc1NCc1ccccc1 | . | . | . | 40.5
CCOc1ccc(CN2CCC3(CCC(CNC(=O)c4cc(C)nn4C)O3)CC2)cc1 (stereo not drawn) | . | . | . | .
CNC(=O)c1ccccc1Nc1cc(Nc2cccnc2)ncc1C(F)(F)F | . | . | . | .
O=S(=O)(c1cccc(S(=O)(=O)N2CCOCC2)c1)N1CCOCC1 | . | . | . | .
O=C(N1CCCCCC1)N1c2ccccc2C=Cc2ccccc21 | . | . | . | 35.9
CN1CCN(C(=O)c2ccccc2NC(=O)c2ccccc2Cl)CC1 | . | . | . | .
NC(=O)c1ccccc1Nc1cc(NC(=O)Cc2ccc(F)c(F)c2)ncc1F | . | . | . | .
CN1CCN(CC(O)CN2CCCC2=O)CC1 (stereo not drawn) | . | . | . | .
Cc1nc(Nc2cc(Nc3ccccn3)c(C(F)(F)F)cn2)cc(-c2cncnc2)n1 | . | . | . | 32
CCc1ccc2nc3sc(C(=O)NCc4ccco4)c(N)c3cc2c1 | . | . | . | 53
O=C(CCn1c(=O)[nH]c2ccccc2c1=O)NCc1ccccc1 | . | . | . | .
Cc1nc(SCC(=O)NC2CCCCC2)c2c(C)c(C)sc2n1 | . | . | . | .
CCOc1ccc(Nc2nc(-c3c(C)nc4cc(C)ccn34)cs2)cc1 | . | . | . | 67
COc1cc(/C=C/c2ccc(O)c(OC)c2)ccc1O | . | . | . | .
CC(=O)Nc1cccc(-c2cnc3c(N4CCOCC4)nccn23)c1 | . | . | . | 79
Cc1ccc(-c2ncnn2-c2sc3c(c2C#N)CCCCC3)cc1 | . | . | . | .
N#CC1=C(N)Oc2cc(N)ccc2C1C1CCCCC1 (stereo not drawn) | . | . | . | 46
CCOC(=O)c1c(C)sc2c3c([nH]c12)CCCC3 | . | . | . | 62
COc1cc(C(=O)/C=C/Nc2ccc(I)cc2)cc(OC)c1OC | . | . | . | 35.5
COc1ccc2oc(-c3cccs3)cc(=O)c2c1 | . | . | . | 43
Nc1cccc(-c2nc(Nc3ccc(N4CCOCC4)cc3)c3[nH]cnc3n2)c1 | . | . | . | 60
C=CCn1c(SCC(=O)N2CCN(c3ccccc3)CC2)nnc1-c1ccccc1O | . | . | . | 33
COc1ccc(OC)c(C2CC(=O)c3c([nH]c(C(=O)OCCSC)c3C)C2)c1 (stereo not drawn) | . | . | . | .
SMILES | MITF primary | GPR151 ag | FBW7 activator | TEAD-YAP inh
CC1=C/C(=N\S(=O)(=O)c2ccc(C)cc2)C=CC1=O | 71 | . | . | .
CC(C)(C)c1ccc(C(=O)Nc2ncc(Cc3ccc(F)cc3)s2)cc1 | . | . | . | .
CC(C)OCc1cc(CN2CCN(C)CC2)c(O)c2ncccc12 | 94 | . | . | .
O=C(N/N=C/c1ccc(O)cc1O)c1ccccc1O | . | . | . | 52
Cc1ccc(C(=O)Nc2ccc(O)cc2C(=O)O)cc1 | . | . | . | .
COc1ccc(C(=O)Nc2cc(C)c(C)s2)cc1 | . | . | . | 34
COc1ccc(Cc2nnc(Nc3cccc(Cl)c3)[nH]c2=O)cc1 | . | . | . | 34
O=S(=O)(c1ccc(Cl)s1)N1CCc2ccccc2C1 | . | . | . | 41
CCOc1ccc(Br)cc1C(=O)N/N=C/c1ccc2c(c1)OCO2 | . | . | . | 33.5
Cc1oc(-c2ccc(Cl)cc2)nc1CS(=O)CC(=O)NC(C)c1ccccc1 (stereo not drawn) | . | . | . | .
CC(C)(C)OC(=O)N/N=C\c1cccc(/C=N/NC(=O)OC(C)(C)C)c1 | . | . | . | 65
Clc1ccc(-n2ncc3c(NCCN4CCOCC4)ncnc32)cc1 | . | . | . | 42
CC(C)(C)C1CCC(OC(=O)Nc2ccc3ccccc3c2)CC1 (stereo not drawn) | . | . | . | 80
c1ccc(-c2nc(NCCN3CCOCC3)c3ncn(-c4ccccc4)c3n2)cc1 | . | . | . | .
Oc1c(CN2CCC(Cc3ccccc3)CC2)cc(Cl)c2cccnc12 | 60 | . | . | 60
CC1=C(C(=O)OCCOC(C)C)C(c2cccc(O)c2)C2=C(CC(C)(C)CC2=O)N1 (stereo not drawn) | . | . | . | .
Fc1ccc(C2=CC(c3ccc(Cl)cc3)n3nnnc3N2)cc1 (stereo not drawn) | . | . | . | .
COc1ccc(Cl)cc1NC(=O)CCCn1c2ccccc2c(=O)c2cc(C)ccc21 | . | . | . | .

Compound activity (PubChem BioAssay)
